Screening results from PubChem BioAssay.
TbPYK inhibitor – blocks Trypanosoma brucei pyruvate kinase; Q57TT1; TbPYK enzyme, Kinase-Glo Plus ATP luminescence, 45 min; Potency, µM (titrated, usually from 76.8 µM), for the others: top-dose activity, negative = inhibition, most hits filed as inhibitors; 410,000 compounds, 0.12% hits; AID 624173; note: nearly all actives have a fitted effect of over 50% in size
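Luminescence from Kinase-Glo Plus, added after a 45-minute room-temperature reaction, served as the end-point read-out. The enzyme and substrate were preincubated with compound before ADP (130 uM final) initiated turnover. Concentration-effect curves came from normalized qHTS data.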
Giardia FBPA inh – Giardia lamblia aldolase inhibition | purified Giardia FBPA | Potency, µM (top dose mostly 59.6 µM), inactives show top-dose activity, negative = inhibition, usual class: inhibitors | 290,000 compounds, 0.71% hits | AID 2451; note: nearly all actives have a fitted effect of over 55% in size
Target sequence (A8B2U2 whole entry, looked up): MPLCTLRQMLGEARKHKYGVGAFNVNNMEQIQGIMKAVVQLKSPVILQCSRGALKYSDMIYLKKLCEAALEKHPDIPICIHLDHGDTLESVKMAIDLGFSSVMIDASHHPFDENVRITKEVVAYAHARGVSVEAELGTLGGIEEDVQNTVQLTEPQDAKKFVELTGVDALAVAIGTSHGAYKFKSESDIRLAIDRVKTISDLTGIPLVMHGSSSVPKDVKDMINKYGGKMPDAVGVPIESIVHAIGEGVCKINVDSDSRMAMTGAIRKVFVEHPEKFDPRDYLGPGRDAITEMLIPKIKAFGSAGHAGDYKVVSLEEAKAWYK
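40 nM FBPA preincubated 10 min at RT with compound (up to 57.5 uM final), then substrate plus GAPDH/TPI/NAD/arsenate coupling and diaphorase/resazurin added. Fluorescence read after 20 min at RT, 525/598 nm.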
Sm TGR block – inhibitors of Schistosoma mansoni thioredoxin glutathione reductase; Q962Y6; purified TGR, DTNB reduction, TNB absorbance 405 nm; Potency, µM (titrated, usually from 114 µM), for the others: top-dose activity change, negative = inhibition, usual class: inhibitors; 360,000 compounds, 3% hits; AID 485364; note: nearly all actives have a fitted effect of over 60% in size
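Kinetic colorimetric format: TGR-catalysed, NADPH-driven DTNB reduction monitored via TNB absorbance. Enzyme dispensed at 20 nM; compound exposure 15 min at room temperature before reaction start.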
RE007 growth inh – less growth of the S. pombe RE007 Vpr strain. S. pombe RE007 Vpr strain, BacTiter-Glo ATP luminescence, 24 h. Potency, µM (highest dose often 92.2 µM), for inactives: at the highest dose activity change, negative = less growth, usual class: inhibitors. 360,000 compounds, 0.21% hits. AID 651644; active = well fitted falling curve with a large enough effect; inconclusive = small, poorly fitted or top-dose-only effect; inactive = no such curve, though single readings can be large or run the other way; note: nearly all actives have a fitted effect of over 50% in size
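Fission yeast RE007 carrying one integrated HIV-1 vpr copy, seeded at OD 0.01 in PMG+AL medium with 23 nL pinned compound. Grown 24 h at 30 degrees; viability read by BacTiter-Glo luminescence after 5 min.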
LmPK inhibitor – LmPK (Leishmania mexicana) enzyme inhibition | Q27686 | purified LmPK, Kinase-Glo ATP luminescence, 1 h | Potency, µM (highest dose often 57.5 µM), for inactives: at the top dose activity change, negative = inhibition, usual class: inhibitors | 290,000 compounds, 0.37% hits
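Pyruvate kinase activity monitored as ATP production (luciferase luminescence). Conditions: 0.1 nM enzyme, 0.5 mM PEP, 0.1 mM ADP, 1 h, RT; normalized against uninhibited and no-enzyme wells.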
An asterisk follows results filed as active; ? = inconclusive; . = no result shown; [ ] = remark or other dose. The list is not random: actives were taken first. Their share in the collection is about 3.3%. Unless noted, calls come from the whole dose curve; as a rule, active = well fitted curve in the direction sought with a large enough effect; inconclusive = small, poorly fitted or top-dose-only effect, or another doubt; inactive = no such curve, though single readings can be large; an effect the other way counts as inactive or inconclusive. % is set by controls: 0 for no effect and ±100 for the full control effect; potency is the fitted concentration of half-maximal effect.

SMILES	TbPYK inhibitor	Giardia FBPA inh	Sm TGR block	RE007 growth inh	LmPK inhibitor
Oc1ccccc1/C=N/Nc1nn[nH]n1	-12.9%	?	11.5%	20.7%	-11.9%
CC(C)[C@H](NC(=O)OCc1ccccc1)C(=O)NC(C=O)Cc1ccccc1 (stereo partly specified)	-1.5%	.	-14.8%	-3.0%[18.4 µM]	.
CC12CN3CC(C)(CN(C1)C3c1ccccc1)C2O (stereo unspecified)	-1.7%	-12.5%	15.8%	9.7%	-7.5%
C[C@@H]1CN([C@H](C)CO)S(=O)(=O)c2ccc(C#Cc3ccccc3)cc2O[C@@H]1CN(C)C(=O)CN(C)C	-1.5%	.	.	4.2%	.
CNCCc1c[nH]c2ccccc12	4.4%	12.3%	21.3%	-3.1%	4.7%
Cn1c2ccccc2c(=O)c2cc(C#CC3=CCCCC3)ccc21	-16.8%	.	2.24µM*	-13.1%	.
Cc1ccc(C2=[N+]([O-])C3(CCCCC3=O)N(O)C2(C)C)cc1 (stereo unspecified)	-3.1%	-4.6%	?	8.4%	1.0%
COc1ccc(N2C(=O)CC(Sc3nnc(-c4ccccc4)o3)C2=O)cc1 (stereo unspecified)	.	-1.3%	3.55µM*	-14.3%[3.69 µM]	2.3%
NC(=NCCc1ccccc1)NS(=O)(=O)c1ccccc1	-4.2%	7.4%	-7.9%	-6.5%	-3.2%
CCN(CC)CCN1C(=O)C(O)=C(C(=O)c2ccco2)C1c1ccccn1 (stereo unspecified)	-0.5%	?	44.7µM*	-3.0%	1.3%
CC(C)c1cc(CN2CCN(CCC#N)CC2)cc(C(C)C)c1O	-3.9%	2.9%	22.4µM*	-1.5%	-1.7%
CC1(C)C(c2ccco2)=[N+]([O-])C2(CCCCC2=O)N1O (stereo unspecified)	4.2%	-2.1%	50.1µM*	4.3%	8.6%
O=C(Nc1ccncc1)C1COc2ccccc2O1 (stereo unspecified)	-2.2%	1.8%	-2.2%	-18.7%	2.5%
COc1ccccc1NC(=O)C1=C(C)Nc2nc(SCc3ccccc3C)nn2C1CC(C)C (stereo unspecified)	-1.3%	.	-0.1%	.	.
O=C(/C=C/c1ccccc1)CC(O)(c1ccccc1)C(F)(F)C(F)F (stereo unspecified)	1.8%	-7.7%	25.1µM*	-13.0%	-1.6%
CCC(C(=O)NC1CCCCC1)n1c(SCc2ccc(F)cc2)nc2ccncc21 (stereo unspecified)	-0.7%	8.2%	-9.2%	4.9%	7.2%
COc1ccc(S(=O)(=O)N(C)CC(=O)Nc2cccc(C(C)=O)c2)cc1	-8.9%	10.2%	1.1%	12.9%	-0.5%
CCOc1ccccc1N(CC)C(=O)Cn1ncc2c([nH]c3ccccc32)c1=O	1.1%	.	-2.2%	.	.
CC(=O)NC(Cc1c[nH]c2ccccc12)C(=O)OCC(=O)Nc1ccc2c(c1)OCO2 (stereo unspecified)	8.6%	0.4%	10µM*	1.8%	6.4%
CN1/C(=N\O)c2cccc3cccc1c23	-9.8%	8.91µM*	-7.0%	-10.0%	-1.6%
COc1ccc(/C(O)=C2/C(=O)C(=O)N(CCCN(C)C)C2c2ccc(C)o2)cc1Cl (stereo unspecified)	.	-18.9%	44.7µM*	.	0.4%
O=C1CC(Sc2ncccn2)C(=O)N1c1ccccc1 (stereo unspecified)	1.7%	2.0%	?	-11.3%	4.0%
Cc1ccc(S(=O)(=O)/N=C(/Nc2ccc([N+](=O)[O-])cc2)c2ccccc2)cc1	6.0%	5.9%	-10.1%	-4.0%	4.6%
N/C(=N\S(=O)(=O)c1ccccc1)c1ccc([N+](=O)[O-])cc1	-7.3%	3.3%	12.6µM*	-13.5%	1.8%
CN(CC(=O)Nc1ccccc1Br)C(=O)c1ccccc1Sc1ccccc1C#N	1.8%	.	.	-6.2%	.
SMILES	TbPYK inhibitor	Giardia FBPA inh	Sm TGR block	RE007 growth inh	LmPK inhibitor
CCN1CCN(C(c2ccc(SC)cc2)c2c(O)cc(C)n(CCOC)c2=O)CC1 (stereo unspecified)	10.7%	.	7.08µM*	.	.
CCCCN(C(=O)c1ccc(-c2ccc(Cl)cc2)o1)c1c(N)n(CCCC)c(=O)[nH]c1=O	2.0%	.	-5.4%	0.3%	.
Cc1cccc(Oc2nc3ccccn3c(=O)c2/C=C(\C#N)C(=O)NC2CCS(=O)(=O)C2)c1 (stereo unspecified)	-17.4%	0.4%	-2.4%	-6.9%	4.8%
Cc1cc(NC(=O)c2ccoc2C)no1	-18.8%	-0.4%	-31.4%	-6.1%	17.8µM*
O=S(=O)(NC1CCCCCCC1)OCC(Cl)(Cl)Cl	2.0%	4.0%	-23.6%	-7.8%	-0.4%
CC(NCc1ccc(S(N)(=O)=O)cc1)C(=O)NCc1ccccc1 (stereo unspecified)	-9.8%	-4.4%	-10.3%	-6.8%	0.8%
CCn1nnc2cc(C(=O)Nc3ccc(C)c(Cl)c3)ccc21	1.5%	.	2.8%	.	.
CC(Oc1ccc2c(c1)oc(=O)c1ccccc12)C(=O)NCC1CCC(C(=O)O)CC1 (stereo unspecified)	2.1%	-9.8%	7.6%	-0.2%	-5.3%
CCOC(=O)c1c(-c2ccccc2)nc2ccccn12	-0.3%	-0.8%	-27.5%	17.8µM*	0.5%
C/C(=N\NC(=O)c1ccccc1NC(=O)c1ccc(Cl)cc1)c1ccncc1	?	-10.2%	-3.9%	3.98µM*	?
O=C(NCc1cccnc1)c1ccccc1NS(=O)(=O)c1ccc(F)cc1F	-17.3%	-2.1%	39.8µM*	-12.1%	1.8%
COc1ccc(Cl)cc1-c1n[nH]c(=S)n1C	?	-5.6%	2.9%	-2.4%	-17.3%
C#CCOCCOCCOCCNc1nc(N2CCN(C(=O)[C@H](CCC(=O)O)n3cc(C(N)CO)nn3)CC2)nc(N2CCN(C(=O)[C@H](Cc3ccc(O)cc3)n3cc(C(N)CC(C)C)nn3)CC2)n1 (stereo partly specified)	.	-0.9%	10µM*	.	-1.7%
COc1ccc(N2CCN(C3CC(=O)N(Cc4ccc(N5CCCC5=O)cc4)C3=O)CC2)cc1 (stereo unspecified)	2.9%	-5.2%	0.0%	-20.5%	-2.8%
O=C(O[C@@H]1Cc2c(O)cc(O)cc2O[C@@H]1c1cc(O)c(O)c(O)c1)c1cc(O)c(O)c(O)c1	.	?	11.2µM*	.	6.6%
c1ccc2c(c1)CCN(c1nc3cc4c(cc3s1)OCCO4)C2	-29.7%	?	-15.7%	?	22.4µM*
CNC(=O)c1c(NC(=O)/C=C/c2ccccc2)sc2c1CCC2	-0.4%	.	35.5µM*	.	.
O=C1C(Cl)=C(N2CCOCC2)C(=O)N1c1ccccc1F	10.2%	7.6%	39.8µM*	-1.4%	2.8%
COc1ccc(C(=O)CSc2ccc(-c3ccco3)nn2)cc1	-20.5%	-16.4%	31.6µM*	-15.7%	1.3%
CCCCOc1ccc(Nc2cc(Cl)ccc2C(=O)O)cn1	7.4%	26.6%	-15.8%	28.2µM*	?
C=CCOc1ccc(C(=O)Nc2ccccc2C(=O)NCc2cccnc2)cc1	2.2%	-7.3%	39.8µM*	-23.1%	0.0%
COc1ccc(OC)c(NC(=O)COC(=O)CCC2CCCC2)c1	0.0%	.	-4.4%	-6.5%	.
Cc1ccc(C(=O)NC(C(=O)Nc2cccc(S(N)(=O)=O)c2)C(C)C)cc1 (stereo unspecified)	-5.6%	-0.1%	20.8%	-6.9%	0.9%
COC(=O)C1=C(C)N(Cc2ccccc2)C(=O)N[C@H]1c1cccc(C(F)(F)F)c1	-1.7%	2.1%[12.9 µM]	-0.7%	-3.5%	-4.1%[11.5 µM]
CC(C)CC1Nc2ncnc(N3CCOCC3)c2N(Cc2ccc(Cl)cc2)C1=O (stereo unspecified)	1.1%	.	.	-15.8%	.
Cc1cn([C@H]2C[C@H](O)[C@@H](/C=C/C(=O)NCCc3ccc4ccccc4c3)O2)c(=O)[nH]c1=O	2.8%	.	.	3.2%	.
